LmPK inh: blocks Leishmania mexicana pyruvate kinase activity | Q27686 | purified LmPK, Kinase-Glo ATP luminescence, 1 h | Potency, µM (doses to about 57.5 µM), for the others: top-dose activity change, negative = inhibition, most hits filed as inhibitors | 290,000 compounds, 0.37% hits | AID 1721
Target sequence (Q27686 whole entry, looked up): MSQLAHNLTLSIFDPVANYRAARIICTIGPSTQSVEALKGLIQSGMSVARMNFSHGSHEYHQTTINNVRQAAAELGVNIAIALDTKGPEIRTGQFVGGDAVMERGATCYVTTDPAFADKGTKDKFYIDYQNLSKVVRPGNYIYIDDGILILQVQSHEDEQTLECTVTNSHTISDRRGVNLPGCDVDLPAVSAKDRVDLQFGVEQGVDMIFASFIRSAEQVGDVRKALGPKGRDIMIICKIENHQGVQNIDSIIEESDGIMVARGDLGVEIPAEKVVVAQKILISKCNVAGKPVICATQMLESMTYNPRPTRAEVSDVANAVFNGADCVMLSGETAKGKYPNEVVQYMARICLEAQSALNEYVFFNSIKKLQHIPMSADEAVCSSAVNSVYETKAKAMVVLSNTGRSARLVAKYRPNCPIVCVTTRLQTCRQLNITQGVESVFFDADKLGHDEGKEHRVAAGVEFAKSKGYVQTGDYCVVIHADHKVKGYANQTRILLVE
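0.1 nM LmPK, 0.5 mM PEP, 0.1 mM ADP; 50 mM imidazole pH 7.2, 7 mM MgCl2, 50 mM KCl; 1 h RT. Kinase-Glo luminescence readout, normalized to no-enzyme (full inhibition) and uninhibited wells.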
Tb PYK inh: T. brucei pyruvate kinase inhibition; Q57TT1; TbPYK enzyme, Kinase-Glo Plus ATP luminescence, 45 min; Potency, µM (doses to about 76.8 µM), inactives show at the highest dose activity, negative = inhibition, most hits filed as inhibitors; 410,000 compounds, 0.12% hits; further: nearly all actives have a fitted effect of over 50% in size
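Enzyme and substrate buffer are dispensed first and compound is pin-transferred. ADP at 130 uM final then starts the reaction, which runs 45 min at room temperature. Detection reagent is added for 10 min before luminescence is imaged.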
Giardia FBPA inh: inhibitors of Giardia lamblia fructose-1,6-bisphosphate aldolase; AID 2451; purified Giardia FBPA; Potency, µM (highest dose often 59.6 µM), inactives show at the top dose activity, negative = inhibition, actives largely listed as inhibitors; 290,000 compounds, 0.71% hits; A8B2U2; further: nearly all actives have a fitted effect of over 55% in size
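Giardia FBPA (40 nM reagent) was preincubated 10 min at RT with compound (up to 57.5 uM final), then substrate plus GAPDH/TPI/NAD/arsenate coupling system with diaphorase/resazurin was added; resorufin fluorescence (525/598 nm) was read after 20 min.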
RE007 growth inh: less growth of the S. pombe RE007 Vpr strain; S. pombe RE007 Vpr strain, BacTiter-Glo ATP luminescence, 24 h; Potency, µM (series often up to 92.2 µM), without a hit: at the top dose activity change, negative = less growth, actives largely listed as inhibitors; 360,000 compounds, 0.21% hits; AID 651644; active means well fitted falling curve with a large enough effect; inconclusive means small, poorly fitted or top-dose-only effect; inactive means no such curve, though single readings can be large or run the other way; further: nearly all actives have a fitted effect of over 50% in size
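Fission yeast RE007 carrying one integrated HIV-1 vpr copy, seeded at OD 0.01 in PMG+AL medium with 23 nL pinned compound. Grown 24 h at 30 degrees; viability read by BacTiter-Glo luminescence after 5 min.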
Sm TGR block: blocks Schistosoma mansoni thioredoxin glutathione reductase | Q962Y6 | purified TGR, DTNB reduction, TNB absorbance 405 nm | Potency, µM (series often up to 114 µM), inactives show at the top dose activity change, negative = inhibition, usual class: inhibitors | 360,000 compounds, 3% hits | AID 485364; further: nearly all actives have a fitted effect of over 60% in size
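TGR 20 nM + NADPH 100 uM (dispensed conc.), cpd preinc 15 min RT; start with NADPH (500 uM addition) then DTNB (15 mM addition). Kinetic TNB absorbance, 405 nm filter. Four-parameter Hill fit across titration.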
* hit, by the source's call. Hits are enriched below; roughly 3.3% of the tested compounds scored in any of these assays. Unless noted, the call rests on the fitted dose curve; in most records, active means well fitted curve in the direction sought with a large enough effect; inconclusive means small, poorly fitted or top-dose-only effect, or another doubt; inactive means no such curve, though single readings can be large; an effect the other way counts as inactive or inconclusive. On the % scale 0 is the no-effect control and ±100 the full control effect; potency means the concentration at half of the fitted maximal effect.

How did Cc1ccc(-c2nc(-c3ccccn3)no2)cc1[N+](=O)[O-] do in these assays?
LmPK inh: 14µM*; Tb PYK inh: 7%; Giardia FBPA inh: 2%; RE007 growth inh: inconclusive; Sm TGR block: 0%

What do the screens show for `CC(=O)c1ccc2c(c1)C1C=CCC1C(c1ccc(S(=O)(=O)N3CCOCC3)cc1)N2` (stereo unspecified)?
LmPK inh: -5%; Tb PYK inh: -23%; Giardia FBPA inh: -28%; RE007 growth inh: -8%; Sm TGR block: 28µM*

Results for CN(C(=O)COC(=O)c1cn(-c2ccccc2)nc1-c1ccccc1)C1CCS(=O)(=O)C1 (stereo unspecified) ?
LmPK inh: -6%; Tb PYK inh: 2%; Giardia FBPA inh: -2%; RE007 growth inh: -8%; Sm TGR block: -4%

How did Cc1ccc(-n2c(CNc3ccc(C)c(Cl)c3)n[nH]c2=S)cc1 do in these assays?
LmPK inh: inconclusive; Tb PYK inh: 4.5µM*; Giardia FBPA inh: 3%; RE007 growth inh: 1%; Sm TGR block: 0%

What do the screens show for `CS(=O)(=O)c1ccc(C(=O)OCC(=O)NC(=O)C2COc3ccccc3O2)cc1[N+](=O)[O-]` (stereo unspecified)?
Tb PYK inh: 1%; RE007 growth inh: -2%

What do the screens show for `COCCn1nnnc1C(c1cccs1)N1CCN(c2nc3ccccc3s2)CC1` (stereo unspecified)?
LmPK inh: 5%; Tb PYK inh: 2%; Giardia FBPA inh: 0%; RE007 growth inh: -1%; Sm TGR block: 11%

What do the screens show for `COc1ccccc1CNC(=O)CN1C(=O)COc2ccc(S(=O)(=O)NC3CCCC3)cc21`?
LmPK inh: -2%; Tb PYK inh: 3%; Giardia FBPA inh: 1%; RE007 growth inh: 3%; Sm TGR block: 1%

How did COc1cccc(/C=C/C(=O)OCC(=O)NC(=O)NC2CCCC2)c1 do in these assays?
Tb PYK inh: -9%; RE007 growth inh: -5%; Sm TGR block: -3%

How did Cc1ccc(Cl)c2c1N[C@@H](c1ccc(C(=O)O)cc1)[C@H]1CC=C[C@@H]21 do in these assays?
Tb PYK inh: inconclusive; Sm TGR block: -21%

What do the screens show for `CN1CCN(c2ccc(Cl)cc2NC(=O)CCN2C(=O)c3ccccc3C2=O)CC1`?
LmPK inh: 12%; Tb PYK inh: 0%; Giardia FBPA inh: -5%; RE007 growth inh: -14%; Sm TGR block: 40µM*

How did Cc1c(Cl)cccc1NS(=O)(=O)c1ccc2c(c1)C1C=CCC1C(c1ccc(C(=O)O)cc1)N2 (stereo unspecified) do in these assays?
LmPK inh: 7%; Tb PYK inh: -27%; Giardia FBPA inh: -22%; RE007 growth inh: -13%; Sm TGR block: 20µM*

What do the screens show for `CCc1nnc(NC(=O)c2nc(S(=O)(=O)Cc3cccc(C)c3)ncc2Cl)s1`?
LmPK inh: -2%; Tb PYK inh: -10%; Giardia FBPA inh: inconclusive; RE007 growth inh: -17%; Sm TGR block: 16µM*

How did O=C(CCCNC(=O)c1ccc(Cl)cc1)Nc1cccc(F)c1 do in these assays?
LmPK inh: 0%; Tb PYK inh: -1%; Giardia FBPA inh: -8%; RE007 growth inh: 9%; Sm TGR block: -8%

What do the screens show for `Cc1cc(F)ccc1S(=O)(=O)N1CCCOC1CNC(=O)C(=O)NCCN1CCOCC1` (stereo unspecified)?
LmPK inh: 2%; Tb PYK inh: 4%; RE007 growth inh: 10%; Sm TGR block: 3%

How did COc1ccc(CN2CCCC(C(=O)c3ccc(SC)cc3)C2)cc1Cn1cccn1 (stereo unspecified) do in these assays?
LmPK inh: 9%; Tb PYK inh: -3%; Giardia FBPA inh: 3%; RE007 growth inh: 1%; Sm TGR block: 0%

What do the screens show for `CC(C)SC1=NC(C)(C)C=C(/C=C/c2c(Cl)cccc2Cl)N1`?
LmPK inh: 0%; Tb PYK inh: 3%; Giardia FBPA inh: -23%; RE007 growth inh: -16%; Sm TGR block: 20µM*

How did Cc1nc(Nc2nc3ccccc3o2)nc(C)c1C do in these assays?
LmPK inh: 18µM*; Tb PYK inh: inconclusive; Giardia FBPA inh: -6%; RE007 growth inh: -20%; Sm TGR block: -2%

What do the screens show for `N#CCN1CCN(CC(=O)c2ccc(Br)cc2)CC1`?
LmPK inh: 1%; Tb PYK inh: 2%; Giardia FBPA inh: -3%; RE007 growth inh: -4%; Sm TGR block: 11µM*

Results for CCC(C)n1c(=N)c(S(=O)(=O)c2ccc(C)cc2)cc2c(=O)n3cc(C)ccc3nc21 (stereo unspecified) ?
Tb PYK inh: -9%; Sm TGR block: 17%

How did CN(C)c1ccc(C=NCCC2(O)CCOC(C)(C)C2)cc1 (stereo unspecified) do in these assays?
LmPK inh: 2%; Tb PYK inh: -3%; Giardia FBPA inh: -1%; RE007 growth inh: 27%; Sm TGR block: -24%

Results for Cc1ccc(/C=C/C(=O)OCn2nnc3ccccc3c2=O)o1 ?
LmPK inh: 3%; Tb PYK inh: -3%; Giardia FBPA inh: -4%; RE007 growth inh: 46%; Sm TGR block: 0%

What do the screens show for `S=c1[nH]nc(-c2ccccn2)n1/N=C/c1ccccc1`?
LmPK inh: 4%; Tb PYK inh: inconclusive; Giardia FBPA inh: -26%; RE007 growth inh: 8%; Sm TGR block: -7%

What do the screens show for `CCN(CC)C(=O)c1ccc(NC(=O)Nc2ccccc2F)cc1`?
LmPK inh: inconclusive; Tb PYK inh: inconclusive; Giardia FBPA inh: 3%; RE007 growth inh: 13µM*; Sm TGR block: -7%

How did COc1ccc(C2=NN(C(=O)c3ccco3)C(c3cc4ccccc4nc3Cl)C2)cc1 (stereo unspecified) do in these assays?
LmPK inh: 2%; Tb PYK inh: -7%; Giardia FBPA inh: -1%; RE007 growth inh: -1%; Sm TGR block: 45µM*

How did CC1C/C(=C/c2ccco2)C(=O)/C(=C/c2ccco2)C1 (stereo unspecified) do in these assays?
LmPK inh: 9%; Giardia FBPA inh: inconclusive; Sm TGR block: 1.4µM*

Results for O=C(CCSc1nc(-c2ccco2)cc(C(F)(F)F)n1)N1CCN(c2ccccn2)CC1 ?
LmPK inh: -2%; Tb PYK inh: -13%; Giardia FBPA inh: -4%; RE007 growth inh: 7%; Sm TGR block: inconclusive

How did O=C(NC(=S)Nc1c(Cl)ccc2nsnc12)c1ccco1 do in these assays?
LmPK inh: -4%; Tb PYK inh: -1%; Giardia FBPA inh: inconclusive; RE007 growth inh: -7%; Sm TGR block: 25µM*

What do the screens show for `O=C(OCC(=O)N1CCC(Cc2ccccc2)CC1)c1cc(Cl)ccc1O`?
Tb PYK inh: -5%; RE007 growth inh: 18%; Sm TGR block: -2%

What do the screens show for `CCOC(=O)N1CCN(c2nc(-c3ccc(Cl)cc3)cs2)CC1`?
LmPK inh: 3%; Tb PYK inh: -4%; Giardia FBPA inh: 1%; RE007 growth inh: 2%; Sm TGR block: 4%
